Test [1] has as its system XIP peptide (Xip251-270) binding. In words: XIP fragment 251-270 binding compounds – biochemical, small-molecule microarray, fluorescence 635/667 nm, 0.1 µg/mL protein, primary screen (AID 1182). The following applies: fluorescent protein binding, 635 nm, higher = more signal, called active from +8 up or from −8 down.
A further test deals with XIP peptide (Xip251-270). In words: compounds binding XIP fragment 251-270 – biochemical, small-molecule microarray, fluorescence 635/667 nm, 0.5 µg/mL protein, primary screen (AID 1183). The following applies: fluorescence 635 nm, higher = more signal.
Test [2] can be described thus: blood-stage malaria parasite viability loss – strain 3D7, DAPI fluorescence, 100 nL, primary screen (AID 1184).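 Also: parasites grown inside human red blood cells in medium with human serum.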 The note with it: P. falciparum 3D7 growth, 3 d, higher = more signal.
Test [3] has as its target Homeobox protein Hox-A13 (Mus musculus) (UniProt Q62424). As to the kind of experiment: disruptors of Hoxa13 oligonucleotide interaction – biochemical, fluorescence polarization, labeled oligonucleotide, primary screen (AID 1185). The note with it: Hoxa13:DNA binding, 15 min, higher = more signal, called active from +8 up or from −8 down. A general note: Polarisation of emitted light reports the rotation of a fluorescent probe.

Test [4] can be described thus: blockers of DNA damage checkpoint Chk1 activation – imaging, HeLa, hydroxyurea, phospho-Chk1 antibody, percent positive cells, primary screen (AID 1186). The following applies: hydroxyurea-induced phospho-Chk1 immunofluorescence imaging, higher = more signal.
The nature of test [5]: blockers of DNA damage checkpoint Chk1 activation – imaging, HeLa, hydroxyurea, phospho-Chk1 nuclear intensity, primary screen (AID 1187). The note with it: hydroxyurea-induced phospho-Chk1 immunofluorescence imaging, higher = more signal.

Activity calls are given as the source filed them. Unless noted, no rule for the calls is given here.

Homeobox protein Hox-A13 (Mus musculus), sequence (Q62424 whole entry, looked up): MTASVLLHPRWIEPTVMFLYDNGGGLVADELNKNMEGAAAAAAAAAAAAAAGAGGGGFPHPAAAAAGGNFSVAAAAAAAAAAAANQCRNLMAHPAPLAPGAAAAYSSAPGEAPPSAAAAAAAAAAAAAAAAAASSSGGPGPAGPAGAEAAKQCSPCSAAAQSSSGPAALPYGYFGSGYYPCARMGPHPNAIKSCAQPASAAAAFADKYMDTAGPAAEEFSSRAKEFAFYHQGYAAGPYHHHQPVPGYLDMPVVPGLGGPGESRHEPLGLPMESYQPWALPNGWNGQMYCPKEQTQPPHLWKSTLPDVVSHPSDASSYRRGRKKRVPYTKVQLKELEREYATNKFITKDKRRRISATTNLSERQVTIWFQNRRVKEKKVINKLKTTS

As to `O=C(NCc1ccccc1)[C@@H]1c2ccccc2C(=O)N(CC23CC4CC(CC(C4)C2)C3)[C@H]1c1ccc(CO)cc1`, the results for the composite z-score (in test [1]; in the test on XIP peptide (Xip251-270)) were 0.149 (inactive) and 0.794, respectively. Moreover, the z-score in test [2] is -1.76; in test [3], -3.43 (inactive); in test [4] it was -0.221 (inactive); in test [5], -0.338 (inactive).
On to `C=CC[C@@]1(C(N)=O)N=C(c2ccc(OCCCO)cc2)O[C@@H]1c1ccccc1CN=[N+]=[N-]`, for which the composite z-score was 1.06 (inactive) in test [1] and 0.843 in the test on XIP peptide (Xip251-270). Further, the z-score is -1.7 in test [2], -3.93 (inactive) in test [3], 0.586 (inactive) in test [4] and 1.16 (inactive) in test [5].
As to `COc1cc2c(cc1O)C=[N+](Cc1cccc(OC(F)(F)F)c1)CC2`, the composite z-score in test [1] is -0.103 (inactive); in the test on XIP peptide (Xip251-270), 0.0686. Also, the z-score in test [2] is -1.94; in test [3], -3.45 (inactive); in test [4] it was -0.0564 (inactive); in test [5], -0.707 (inactive).
For `CC(C)C[C@@H]1NC(=O)[C@H]2C[C@@H](C(=O)NCCCCCCN)[C@@H](c3ccc(O)cc3)N2C1=O`, the composite z-score is 1.43 (inactive) in test [1] and 0.776 in the test with XIP peptide (Xip251-270). Further, the z-score in test [2] was -0.108; in test [3], -2.64 (inactive); in test [4] it was 0.273 (inactive); in test [5], -0.265 (inactive).
For the compound `CN1C(=O)C2C=CC(C(O)c3cc(C(F)(F)F)cc(C(F)(F)F)c3)N(N3CCCCC3)C2C1=O` (stereo not drawn), the composite z-score in test [1] was 0.11 (inactive); in the test on XIP peptide (Xip251-270) it was 0.289. In addition, the z-score was -0.0782 in test [2], -4.54 (inactive) in test [3], -1.22 (inactive) in test [4] and -1.63 (inactive) in test [5].
Take `COCC(=C=CC[C@@H](O)c1ccccc1OCCO)C[C@@H](O)c1cc(Cl)cc(Cl)c1O`: the composite z-score in test [1] is 0.589 (inactive); in the test on XIP peptide (Xip251-270) it was 0.682. The z-score in test [2] was -1.84; in test [3], -3.71 (inactive); in test [4] it was 0.161 (inactive); in test [5], 0.377 (inactive).
On to `CCCCCC1=C2CNC(CCC)(C(=O)OC)C=C2C(C)C1=O` (stereo not drawn), for which the composite z-score is 0.455 (inactive) in test [1] and -0.0874 with XIP peptide (Xip251-270). For the same compound, the z-score in test [2] is -0.175; in test [3], -6.92 (inactive); in test [4], 0.138 (inactive); in test [5], 0.466 (inactive).
In the case of `CC(C)(C)OC(=O)CC[C@]1(C(=O)NCC(O)CO)COC(c2ccc(OCCCO)cc2)=N1` (stereo partly drawn), the figures for the composite z-score (in test [1]; with XIP peptide (Xip251-270)) were 0.273 (inactive) and 0.151, respectively. For the same compound, the z-score is -0.104 in test [2], -3.95 (inactive) in test [3], 0.505 (inactive) in test [4] and 0.437 (inactive) in test [5].
As for `COc1ccc(CCNC(=O)[C@@]2(C)c3ccccc3C(=O)N(Cc3cc(F)cc(C(F)(F)F)c3)[C@H]2c2ccc(CO)cc2)cc1`, the composite z-score is 0.17 (inactive) in test [1] and 0.464 with XIP peptide (Xip251-270). The z-score in test [2] is -1.49; in test [3] it was -4.2 (inactive); in test [4] it was 0.027 (inactive); in test [5] it was 0.116 (inactive).
Consider `COC(=O)c1c(CC[C@@H](CO)NC(=O)N2CCC[C@H]2Cn2cc(-c3ccccn3)nn2)oc(C(C)=O)c1C(=O)OC`, for which the composite z-score was 1.82 (inactive) in test [1] and 0.667 in the test with XIP peptide (Xip251-270). Further, the z-score was -1.04 in test [2], -2.59 (inactive) in test [3], -0.828 (inactive) in test [4] and -0.692 (inactive) in test [5].
As for `[N-]=[N+]=Nc1ccccc1C[C@@]1(C(=O)NCCN2CCOCC2)N=C(c2ccc(OCCCO)cc2)O[C@@H]1c1ccccc1`, the composite z-score in test [1] is 0.58 (inactive); in the test with XIP peptide (Xip251-270), 0.827. Also, the z-score is -2.33 in test [2], -4.23 (inactive) in test [3], -0.785 (inactive) in test [4] and -1.11 (inactive) in test [5].
For `[N-]=[N+]=Nc1ccccc1C[C@]1(C(=O)NCC(O)CO)N=C(c2ccc(OCCCO)cc2)O[C@H]1c1ccccc1N=[N+]=[N-]` (stereo partly drawn), the composite z-score in test [1] is 0.0936 (inactive); in the test on XIP peptide (Xip251-270), -0.316. Moreover, the z-score in test [2] is -2.44; in test [3], -5.33 (inactive); in test [4], -0.467 (inactive); in test [5], -0.312 (inactive).
Consider `C=CCOC(=O)[C@@H]1[C@H]2C(=O)O[C@H](c3ccccc3)[C@H](c3ccccc3)N2[C@H](c2ccc(OCCOC(=O)[C@@H]3C[C@@H]4C(=O)N[C@@H](Cc5ccccc5)C(=O)N4[C@@H]3c3ccc(O)cc3)cc2)[C@@]12C(=O)Nc1ccc(I)cc12`, for which the results for the composite z-score (in test [1]; with XIP peptide (Xip251-270)) were 0.895 (inactive) and 0.736, respectively. Also, the z-score in test [2] is -1.95; in test [3] it was -0.584 (inactive); in test [4], 0.193 (inactive); in test [5], 0.453 (inactive).
For `Cc1ccc(S[C@]2(C(=O)NCCN3CCOCC3)CC(=O)N(Cc3ccccc3Cl)[C@@H]2c2ccc(CO)cc2)cc1`, the composite z-score in test [1] was -0.255 (inactive); in the test with XIP peptide (Xip251-270), 0.686. Further, the z-score was -1.47 in test [2], -4.04 (inactive) in test [3], -0.114 (inactive) in test [4] and -0.121 (inactive) in test [5].
For `O=C1c2ccccc2[C@](Cc2ccccc2I)(C(=O)NC2CC2)[C@H](c2ccc(CO)cc2)N1C1CCCCC1`, the composite z-score is 0.247 (inactive) in test [1] and 0.743 with XIP peptide (Xip251-270). The z-score was -1.77 in test [2], -3.63 (inactive) in test [3], -0.199 (inactive) in test [4] and -0.0711 (inactive) in test [5].
Turning to `O=C1NCC(=O)N2[C@@H]1C[C@@H](C(=O)O)[C@H]2c1cccc(OCCO)c1`, the composite z-score in test [1] was 6.39 (inactive); in the test on XIP peptide (Xip251-270), 1.02. Besides, the z-score was 0.0934 in test [2], -1.39 (inactive) in test [3], -0.467 (inactive) in test [4] and -0.367 (inactive) in test [5].
On to `COCCOC(=O)N1C(=O)[C@@]2(c3ccccc31)[C@H](c1ccccc1OCCO)N1[C@H](c3ccccc3)[C@H](c3ccccc3)OC(=O)[C@H]1[C@@H]2C(=O)Nc1nc2ccccc2s1`, for which the composite z-score is 0.219 (inactive) in test [1] and 0.823 in the test on XIP peptide (Xip251-270). The z-score in test [2] is -0.697; in test [3], 0.922 (inactive); in test [4], 0.002 (inactive); in test [5], 0.122 (inactive).
In the case of `COCCOC(=O)N1C(=O)[C@@]2(c3cc(C#CC4=CCCCC4)ccc31)[C@H](c1ccc(O)cc1)N1[C@H](c3ccccc3)[C@H](c3ccccc3)OC(=O)[C@H]1[C@@H]2C(N)=O`, the composite z-score in test [1] is 0.181 (inactive); with XIP peptide (Xip251-270) it was 0.751. For the same compound, the z-score is -0.0117 in test [2], -1.22 (inactive) in test [3], 0.0809 (inactive) in test [4] and 0.185 (inactive) in test [5].

The record behind these values is PubChem BioAssay.
